Shown are actives, neighbours in structure and some others; about 27% of the full set was active somewhere.
CYP2C9 inhib: blockers of cytochrome P450 2C9 activity – biochemical, luminescence, ADME assay, primary screen; P11712; CYP2C9 Supersomes, luciferin-H conversion; inhibition, % at 5 µM; 96,000 tested, 20% active; AID 777, 2007;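 active = blocking of liver enzyme CYP2C9 beyond about 50% at 5 µM, limit read from the data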
Target sequence (P11712 whole entry, looked up): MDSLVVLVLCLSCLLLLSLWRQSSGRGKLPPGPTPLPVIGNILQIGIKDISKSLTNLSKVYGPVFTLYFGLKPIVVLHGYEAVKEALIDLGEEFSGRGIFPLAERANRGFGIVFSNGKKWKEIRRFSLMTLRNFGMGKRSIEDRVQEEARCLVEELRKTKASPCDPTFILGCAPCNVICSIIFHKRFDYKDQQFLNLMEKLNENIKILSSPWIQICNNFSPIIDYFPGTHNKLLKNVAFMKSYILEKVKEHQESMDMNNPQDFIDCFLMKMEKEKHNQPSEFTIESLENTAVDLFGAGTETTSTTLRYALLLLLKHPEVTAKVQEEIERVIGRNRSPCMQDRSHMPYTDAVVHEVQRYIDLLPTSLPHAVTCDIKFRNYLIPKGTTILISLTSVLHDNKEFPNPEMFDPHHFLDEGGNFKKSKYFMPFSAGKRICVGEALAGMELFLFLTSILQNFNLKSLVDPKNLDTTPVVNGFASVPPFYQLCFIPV
Cav3 T inh: Cav3.2 calcium influx blockers – cell-based, Fluo-4 calcium fluorescence, FDSS, MLSMR library, primary screen; Voltage-dependent T-type calcium channel subunit alpha-1H (Homo sapiens), O95180; Cav3.2-expressing cells; active compounds read low; B-score at 10 µM; 100,000 tested, 4% active;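 active = single-dose well whose peak fluorescence ratio is a statistical outlier from its plate by either plate-standardised score or position-corrected B-score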
CYP2C19 activ: human CYP2C19 activators, primary screen, biochemical, luminescence | Cytochrome P450 2C19 (Homo sapiens), P33261 | recombinant CYP2C19, luciferin-H EGE luminescence; active compounds read high; 0 = fully inhibited enzyme, 1 = untreated enzyme | activation factor at 5 µM | 96,000 tested, under 10 active | AID 1025, 2008;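 active = activation factor of at least 2 at 5 µM in the primary screen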
CYP2C19 inhib: blockers of cytochrome P450 2C19 activity – biochemical, luminescence, ADME assay, primary screen. P33261. CYP2C19 Supersomes, luciferin-H EGE luminescence, 30 min. inhibition, % at 5 µM. 96,000 tested, 21% active;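 active = CYP2C19 inhibition above a set limit at 5 µM in the primary screen, cut at about 50% in these data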
CYP2C9 activ: human CYP2C9 activators, primary screen, biochemical, luminescence; recombinant CYP2C9, luciferin-H conversion; active compounds read high; factor 1 = untreated enzyme, 0 = blocked; 96,000 tested, 1.4% active; Cytochrome P450 2C9 (Homo sapiens), P11712; activation factor at 5 µM;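 active = activation factor of 2 or more for CYP2C9 at a 5 µM dose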
A number is an active result; - = inactive; . = no result given; ! = not active in a repeat.

SMILES | CYP2C9 inhib | Cav3 T inh | CYP2C19 activ | CYP2C19 inhib | CYP2C9 activ
c1ccc(Cn2ncc3ccccc32)cc1 | - | - | - | - | -
CCc1ccc(NCc2cc3c(C)nn(-c4ccccc4)c3[nH]c2=O)cc1 | 92 | - | - | - | -
CCOC(=O)c1cc(C)n(CCc2ccccc2)c1C | - | -3.8 | - | - | -
N#CC(c1ccc(O)cc1)N1CCOCC1 (stereo not drawn) | . | - | . | . | .
O=C(CSCc1cccc(CSCC(=O)Nc2ccc3ccccc3c2)n1)Nc1ccc2ccccc2c1 | 99 | . | - | 81 | -
N#Cc1c(C(F)(F)F)cc(-c2ccco2)nc1SCc1ccccn1 | - | - | - | - | -
CCOc1ccccc1NC(=O)CCSc1nc2n[nH]c(C)c2c(=N)n1-c1ccccc1Cl | 76.8 | - | - | 70.7 | -
Cc1noc(C)c1C(=O)N1CCCC1 | - | - | - | - | -
CC(C)(C)n1nnnc1C(c1cccc(C#N)c1)N1CCC(Cc2ccccc2)CC1 (stereo not drawn) | 83 | -4.8 | - | 66 | -
O=C(NCc1cccnc1)[C@@H]1CC=C[C@@H]2CCN(Cc3ccccc3)C(=O)[C@@H]21 | . | - | . | . | .
CS(=O)(=O)N(CC(=O)N1CCOCC1)Cc1ccccc1 | - | - | - | - | -
CCOC(=O)c1sc(NC(=O)CSc2nnc(C)s2)c(C(=O)OCC)c1C | 88 | - | - | 62 | -
O=C(Nc1nc(N2C(=O)c3ccccc3C2=O)n(-c2ccccc2)n1)c1ccc(Cl)cc1 | - | - | - | - | -
N=c1oc2ccccc2cc1-c1nc2ccccc2c(=O)[nH]1 | - | . | - | - | -
COc1ccccc1NC(=O)c1nn(-c2cccc(C(F)(F)F)c2)ccc1=O | - | . | - | - | 2.7
N/C(Cc1ccc([N+](=O)[O-])cc1)=N\OC(=O)C(c1ccccc1)c1ccccc1 | 54 | -3.4 | - | - | -
COc1ccccc1N1CCN(S(=O)(=O)c2ccc(Br)s2)CC1 | - | - | - | - | -
Cc1ccccc1-n1c(SCC(=O)N2CCN(c3ccccc3)CC2)nnc1-c1ccncc1 | 76 | - | - | 84 | -
O=C(Nc1ccc(Br)cc1F)C1CCCN(S(=O)(=O)c2cnc[nH]2)C1 (stereo not drawn) | 79 | - | - | 83 | -
O=C(c1ccc(F)cc1F)N(Cc1ccccn1)Cc1ccco1 | - | - | - | 73 | -
COC(=O)c1ccc(C23CC4(C2)[C@H](CN(CC2CCCCC2)[C@@H]4c2ccccc2)C3c2ccc(C(F)(F)F)cc2)cc1 (stereo partly drawn) | . | - | . | . | .
O=C(Cn1cc([N+](=O)[O-])cn1)Nc1nc2ccccc2s1 | - | - | - | - | -
C=CCOc1c(Cl)cc(C2NC(=O)NC(C)=C2C(=O)OC)cc1Cl (stereo not drawn) | - | - | - | 57 | -
Cc1c(C(=O)N2CC(C)OC(C)C2)sc2nc(-c3ccc(F)cc3)cn12 (stereo not drawn) | - | . | - | - | -
COc1cccc(-n2c(SCC(=O)NC3CCCC3)nnc2-c2ccco2)c1 | . | - | . | . | .
SMILES | CYP2C9 inhib | Cav3 T inh | CYP2C19 activ | CYP2C19 inhib | CYP2C9 activ
CCOc1ncccc1C(=O)OCc1ccc(C(=O)OC)o1 | - | - | - | - | -
O=C(c1ccccc1)c1ccccc1N/C=C/c1nnnn1-c1ccccc1 | - | - | - | 73 | -
Cc1cccc(C(CC(=O)N2CCCC2)c2ccccc2)c1O (stereo not drawn) | 73 | - | - | 84 | -
O=C(Cc1ccc(-n2c(=S)[nH]c3ccccc3c2=O)cc1)N1CCN(c2ccccc2)CC1 | - | - | - | 55 | -
CCOC(=O)C1C(=O)NC(c2ccccc2)=NC1c1ccc(Cl)cc1 (stereo not drawn) | - | . | - | 57 | -
Cc1ccc(C2C(/C=C3/SC(=S)NC3=O)=C(c3cccs3)Oc3ccccc32)cc1 (stereo not drawn) | 68 | . | - | - | -
CCN(Cc1ccccc1)C(=O)CCCOc1ccccc1 | - | - | - | 73 | -
O=C(/C=C/c1ccco1)NC(=S)Nc1ccc(Cl)cn1 | - | - | - | - | -
c1ccc(Oc2ccc(-n3cnnn3)cc2)cc1 | - | - | - | 82.1 | -
Cc1nc(NCCCO)c(C#N)c2c1COC(C)(C)C2 | - | - | - | - | -
O=C(Nc1ccccc1C(=O)N1CCCC1)c1cccc(S(=O)(=O)N2CCCCCC2)c1 | 80 | - | - | 54 | -
Cc1ccc2[nH]c3c(=O)n(CCC4=CCCCC4)cnc3c2c1 | - | - | - | - | -
COc1cc(S(=O)(=O)N(Cc2cccs2)CC2CCCO2)ccc1-n1cnnn1 (stereo not drawn) | - | - | - | - | -
CCN(C(=O)CCS(=O)(=O)c1ccc(Br)cc1)c1ccc2c(c1)OCO2 | - | . | - | 67 | -
COc1ccccc1-c1nc(C#N)c(N2CCCCCC2)o1 | - | - | - | - | -
CCOc1c(C)cc(-c2ncccc2O)cc1C | - | - | - | 68.9! | -
Cn1cc(C(=O)c2ccc(Cl)cc2Cl)cc1C(=O)O | - | . | - | - | -
Cc1nonc1OCC(C)(COc1nonc1C)NC(=O)c1ccc(Cl)cc1 | . | -4.2 | . | . | .
CCC(C)OC(=O)C1=C(C)NC(=O)CC1c1ccccc1OC (stereo not drawn) | - | - | - | - | -
O=C(CCCOc1ccccc1)N1CCN(S(=O)(=O)c2cccs2)CC1 | - | - | - | - | -
COc1ccc(-c2cc(=O)oc3cc(OCc4nn[nH]n4)ccc23)cc1 | 76.0 | - | - | - | -
Cc1ccc(C)c(OCC(=O)Nc2ccc3c(c2)OCO3)c1C | - | - | - | - | 2.9
Cn1c(-n2c(CCN3C(=O)c4ccccc4C3=O)nc3ccccc3c2=O)nc2ccccc21 | 92.4 | . | - | 86.7 | -
CC(C)N(Cc1nc(-c2ccc(Cl)cc2)no1)C(=O)CCCN1C(=O)c2ccccc2C1=O | 86 | -5 | - | 88 | -
COc1cccc(CNS(=O)(=O)c2cccc(S(=O)(=O)N3CCOCC3)c2)c1 | - | - | - | 57 | -
SMILES | CYP2C9 inhib | Cav3 T inh | CYP2C19 activ | CYP2C19 inhib | CYP2C9 activ
O=C(O)C1C2C=CC(C2)C1C(=O)NC1CCS(=O)(=O)C1 (stereo not drawn) | - | - | - | - | -
COc1cc(OC)cc(C(=O)Nn2cc(C(=O)N3CCN(C)CC3)c3ccccc3c2=O)c1 | 57.6 | - | - | - | -
CCOC(=O)CN1C(=O)N[C@H](c2ccc(Br)cc2)C(C(C)=O)=C1C | . | - | . | . | .
Fc1ccc(CSc2nnc(-c3cnccn3)n2Cc2ccco2)cc1 | 77 | - | - | 70 | -
O=C(NCc1ccco1)C(c1ccccc1)N(Cc1ccccc1)C(=O)Cn1nnc2ccccc21 (stereo not drawn) | . | - | . | . | .
CCN(CC)S(=O)(=O)c1cc(NC(=O)C(=O)c2c(-c3ccccc3)cc3ccccn23)ccc1C | 54 | -4.6 | - | - | -
CCOC(=O)C1CCN(C(=O)Nc2ccc3nc(-c4ccco4)c(-c4ccco4)nc3c2)CC1 | 75.3 | - | - | 71.0 | -
Cc1ccc(-c2noc(=O)n2CC(=O)Nc2ccc(S(=O)(=O)NC3CC3)cc2)cc1 | 93 | - | - | - | -
COc1ccc(OC)c(NC(=O)C2CC(=O)N(c3ccccc3)C2)c1 (stereo not drawn) | - | - | - | - | -
O=C(CN(Cc1ccccc1)S(=O)(=O)c1ccc2c(c1)OCCO2)N/N=C/c1ccc(F)cc1 | - | . | - | - | -
COc1ccccc1NC(=O)CN(c1ccc(C)cc1)S(=O)(=O)c1c(C)n[nH]c1C | 96 | - | - | 70 | -

Screening data deposited in PubChem BioAssay by several laboratories.
